Test results reported in the supplement of paper PMC9262897, “Low-cost anti-mycobacterial drug discovery using engineered E. coli” (Nature Communications, 2022).
Counter-ions that a name gives are not always drawn. ± gives the standard deviation of the averaged measurements.

Assays:
Test in all cases: growth (OD600 after 10 h); higher = more growth (less inhibition)
[1] = tested on: E. coli TESEC Alr+ wild-type control; settings: compound 0.1 mM; raw OD600 reference: median of DMSO wells 0.241, cell-free background 0.041
Method: (§1)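 TESEC Mtb Alr E. coli, or the Alr+ wild-type control, in 384-well plates with Prestwick library compounds at 0.1 mM and 1% DMSO, across arabinose induction levels of 1E3 to 1E7 nM. Growth is read as OD600 after 10 h at 37 °C in triplicate biological replicates.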

E. coli TESEC Mtb Alr [2] = settings: compound 0.1 mM
Method: as §1

E. coli TESEC Mtb Asd = settings: compound 0.1 mM
Method: (§2)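 TESEC E. coli strains in which the native enzyme is deleted and replaced by arabinose-inducible Mtb Asd, DapB, CysH or TrpD, each grown in its selective medium. Strains were screened against the Prestwick library at 0.1 mM and 1% DMSO in 384-well format at low and high arabinose induction. Growth is read as OD600 after 10 h in triplicate.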

E. coli TESEC Mtb DapB = settings: compound 0.1 mM
Method: as §2

[3] = tested on: E. coli TESEC Alr+ wild-type control; settings: compound 0.1 mM; raw OD600 reference: median of DMSO wells 0.49, cell-free background 0.052
Method: (§3)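 TESEC Mtb Alr E. coli (ΔaraC ΔtolC ΔentC Δalr ΔdadX, arabinose-inducible Mtb Alr) or the Alr+ wild-type control strain, grown in defined M9-fructose medium without D-alanine in 96-well plates with Prestwick library compounds at 0.1 mM and 1% DMSO. Low Alr induction is 0.1 µM arabinose and high induction is 10 mM arabinose.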

E. coli TESEC Mtb Alr [4] = settings: compound 0.1 mM; remark: listed apart in the source
Method: as §3

[5] = arabinose 1000 nM, raw OD600 reference: median of DMSO wells 0.294, cell-free background 0.041
[6] = arabinose 10000 nM, raw OD600 reference: median of DMSO wells 0.264, cell-free background 0.041
[7] = arabinose 100000 nM, raw OD600 reference: median of DMSO wells 0.201, cell-free background 0.041
[8] = arabinose 1000000 nM, raw OD600 reference: median of DMSO wells 0.193, cell-free background 0.041
[9] = arabinose 10000000 nM, raw OD600 reference: median of DMSO wells 0.146, cell-free background 0.041
[10] = arabinose induction (level): High, raw OD600 reference: median of DMSO wells 0.331, cell-free background 0.041
[11] = arabinose induction (level): Low, raw OD600 reference: median of DMSO wells 0.417, cell-free background 0.041
[12] = arabinose induction (level): High, raw OD600 reference: median of DMSO wells […], cell-free background 0.041
[13] = arabinose induction (level): Low, raw OD600 reference: median of DMSO wells 0.227, cell-free background 0.041
[14] = arabinose 100 nM, raw OD600 reference: median of DMSO wells 0.413, cell-free background 0.052
[15] = arabinose 10000000 nM, raw OD600 reference: median of DMSO wells […], cell-free background 0.052

| Compound | growth [1] | growth (E. coli TESEC Mtb Alr [2]; [5]) | growth (E. coli TESEC Mtb Alr [2]; [6]) | growth (E. coli TESEC Mtb Alr [2]; [7]) | growth (E. coli TESEC Mtb Alr [2]; [8]) | growth (E. coli TESEC Mtb Alr [2]; [9]) | growth (E. coli TESEC Mtb Asd; [10]) | growth (E. coli TESEC Mtb Asd; [11]) | growth (E. coli TESEC Mtb DapB; [12]) | growth (E. coli TESEC Mtb DapB; [13]) | growth [3] | growth (E. coli TESEC Mtb Alr [4]; [14]) | growth (E. coli TESEC Mtb Alr [4]; [15]) |
| --- | --- | --- | --- | --- | --- | --- | --- | --- | --- | --- | --- | --- | --- |
| Clc1ccc2nsnc2c1NC1=NCCN1 [Tizanidine HCl] | 0.245 ± 0.011 | 0.287 ± 0.017 | 0.262 ± 0.00087 | 0.193 ± 0.028 | 0.185 ± 0.0059 | 0.142 ± 0.0064 | 0.248 ± 0.011 | 0.383 ± 0.057 | 0.216 ± 0.032 | 0.222 ± 0.022 | 0.623 ± 0.019 | 0.401 ± 0.0081 | 0.325 ± 0.015 |
| Cc1cnc(C(=O)O)c[n+]1[O-] [Acipimox] | 0.244 ± 0.006 | 0.304 ± 0.025 | 0.247 ± 0.0063 | 0.218 ± 0.029 | 0.1751 ± 0.0015 | 0.1397 ± 0.00085 | 0.263 ± 0.085 | 0.282 ± 0.065 | 0.199 ± 0.013 | 0.217 ± 0.021 | 0.497 ± 0.06 | 0.41 ± 0.009 | 0.338 ± 0.021 |
| C#Cc1cccc(Nc2ncnc3cc(OCCOC)c(OCCOC)cc23)c1 [Erlotinib] | 0.193 ± 0.0065 | 0.256 ± 0.01 | 0.236 ± 0.0081 | 0.202 ± 0.0068 | 0.146 ± 0.0076 | 0.185 ± 0.01 | 0.349 ± 0.093 | 0.303 ± 0.066 | 0.161 ± 0.0058 | 0.201 ± 0.0093 | 0.436 ± 0.03 | 0.411 ± 0.005 | 0.35 ± 0.012 |
| CCCc1cc(=O)[nH]c(=S)[nH]1 [Propylthiouracil] | 0.241 ± 0.0062 | 0.289 ± 0.025 | 0.263 ± 0.0094 | 0.219 ± 0.034 | 0.195 ± 0.0092 | 0.152 ± 0.0063 | 0.431 ± 0.04 | 0.45 ± 0.047 | 0.199 ± 0.0093 | 0.194 ± 0.019 | 0.55 ± 0.1 | 0.41 ± 0.015 | 0.345 ± 0.043 |
| CC(C)NNC(=O)c1ccncc1 [Iproniazide phosphate] | 0.253 ± 0.0043 | 0.276 ± 0.0095 | 0.27 ± 0.0057 | 0.219 ± 0.033 | 0.188 ± 0.007 | 0.153 ± 0.0052 | 0.359 ± 0.057 | 0.43 ± 0.014 | 0.199 ± 0.02 | 0.223 ± 0.034 | 0.496 ± 0.095 | 0.417 ± 0.007 | 0.374 ± 0.011 |
| Cc1cc(CC(=O)O)n(C)c1C(=O)c1ccc(Cl)cc1 [Zomepirac sodium salt] | 0.22 ± 0.0032 | 0.261 ± 0.022 | 0.239 ± 0.0082 | 0.16 ± 0.0043 | 0.1938 ± 0.0017 | 0.121 ± 0.0027 | 0.473 ± 0.13 | 0.295 ± 0.069 | 0.187 ± 0.0096 | 0.247 ± 0.038 | 0.476 ± 0.083 | 0.392 ± 0.014 | 0.3428 ± 0.0013 |
| CC1(O)CCOC(=O)C1 (stereo unspecified) [Mevalonic-D, L acid lactone] | 0.244 ± 0.0056 | 0.304 ± 0.017 | 0.271 ± 0.0041 | 0.186 ± 0.019 | 0.203 ± 0.0065 | 0.141 ± 0.0074 | 0.269 ± 0.027 | 0.402 ± 0.022 | 0.183 ± 0.011 | 0.206 ± 0.024 | 0.506 ± 0.11 | 0.394 ± 0.03 | 0.349 ± 0.015 |
| COc1cc(C)nc(-n2nc(C)cc2OC)n1 [Epirizole] | 0.2428 ± 0.0024 | 0.263 ± 0.012 | 0.249 ± 0.0083 | 0.178 ± 0.019 | 0.18 ± 0.0057 | 0.139 ± 0.005 | 0.342 ± 0.051 | 0.465 ± 0.042 | 0.192 ± 0.025 | 0.238 ± 0.054 | 0.493 ± 0.031 | 0.421 ± 0.011 | 0.27 ± 0.12 |
| CNCCc1ccccn1 [Betahistine mesylate] | 0.251 ± 0.0026 | 0.302 ± 0.006 | 0.269 ± 0.0066 | 0.243 ± 0.047 | 0.182 ± 0.0047 | 0.164 ± 0.005 | 0.299 ± 0.087 | 0.4 ± 0.042 | 0.217 ± 0.025 | 0.25 ± 0.017 | 0.557 ± 0.1 | 0.408 ± 0.014 | 0.319 ± 0.025 |
| C#C[C@]1(O)CC[C@H]2[C@@H]3CCc4cc(O)ccc4[C@H]3CC[C@@]21C [Ethinylestradiol] | 0.0556 ± 0.00079 | 0.0489 ± 0.0023 | 0.0421 ± 0.00055 | 0.0506 ± 0.0016 | 0.0444 ± 0.00061 | 0.05593 ± 0.00015 | 0.112 ± 0.017 | 0.0911 ± 0.062 | 0.0856 ± 0.007 | 0.0703 ± 0.0015 | 0.0818 ± 0.0029 | 0.303 ± 0.024 | 0.0705 ± 0.016 |
| CC(C)NCC(O)c1ccc(O)c(O)c1 (single isomer, unassigned; (+)) [(+)-Isoproterenol (+)-bitartrate salt] | 0.211 ± 0.0042 | 0.274 ± 0.02 | 0.2493 ± 0.0013 | 0.18 ± 0.015 | 0.149 ± 0.0077 | 0.137 ± 0.0022 | 0.328 ± 0.028 | 0.468 ± 0.034 | 0.2017 ± 0.0019 | 0.199 ± 0.0075 | 0.497 ± 0.044 | 0.412 ± 0.013 | 0.326 ± 0.021 |
| CC(C(=O)O)c1ccc2c(c1)Cc1cccnc1O2 (stereo unspecified) [Pranoprofen] | 0.238 ± 0.0049 | 0.302 ± 0.013 | 0.271 ± 0.0097 | 0.192 ± 0.016 | 0.193 ± 0.0053 | 0.133 ± 0.0031 | 0.315 ± 0.03 | 0.367 ± 0.0097 | 0.192 ± 0.008 | 0.198 ± 0.013 | 0.4398 ± 0.0017 | 0.415 ± 0.0046 | 0.316 ± 0.012 |
| Cc1c(O)cccc1C(=O)N[C@@H](CSc1ccccc1)[C@H](O)CN1C[C@H]2CCCC[C@H]2C[C@H]1C(=O)NC(C)(C)C [Nelfinavir mesylate] | 0.279 ± 0.06 | 0.329 ± 0.0095 | 0.284 ± 0.031 | 0.323 ± 0.062 | 0.148 ± 0.0082 | 0.276 ± 0.041 | 0.215 ± 0.019 | 0.275 ± 0.015 | 0.197 ± 0.077 | 0.23 ± 0.086 | 0.509 ± 0.09 |  |  |
| OCCOCCN1CCN(C(c2ccccc2)c2ccc(Cl)cc2)CC1 (stereo unspecified) [Hydroxyzine dihydrochloride] | 0.142 ± 0.0048 | 0.202 ± 0.0073 | 0.243 ± 0.004 | 0.171 ± 0.0032 | 0.11 ± 0.0035 | 0.1214 ± 0.0011 | 0.164 ± 0.0026 | 0.27 ± 0.013 | 0.182 ± 0.011 | 0.239 ± 0.048 | 0.45 ± 0.02 | 0.421 ± 0.009 | 0.219 ± 0.011 |
| CCCCN1CCCCC1C(=O)Nc1c(C)cccc1C (stereo unspecified) [Bupivacaine hydrochloride] | 0.2359 ± 0.0017 | 0.301 ± 0.0072 | 0.247 ± 0.0053 | 0.21 ± 0.0045 | 0.167 ± 0.0039 | 0.157 ± 0.0046 | 0.257 ± 0.046 | 0.418 ± 0.025 | 0.187 ± 0.013 | 0.266 ± 0.047 | 0.489 ± 0.051 | 0.409 ± 0.01 | 0.339 ± 0.014 |
| CC(=O)O[C@H]1C[C@@]2(C)[C@@H](C[C@@H](O)[C@H]3[C@@]4(C)CC[C@@H](O)[C@@H](C)[C@@H]4CC[C@@]32C)/C1=C(\CCC=C(C)C)C(=O)O [Fusidic acid sodium salt] | 0.04197 ± 0.0004 | 0.0422 ± 0.00097 | 0.0411 ± 0.001 | 0.0429 ± 0.0003 | 0.0403 ± 0.00017 | 0.04237 ± 0.00032 | 0.0498 ± 0.0038 | 0.0478 ± 0.0026 | 0.0536 ± 0.0022 | 0.052 ± 0.0007 | 0.05317 ± 0.00047 | 0.11 ± 0.0058 | 0.0515 ± 0.00085 |
